The text below walks through data of ChEMBL document CHEMBL3988442, “University of Dundee, Small-Polar-MMV Screening Library” (2021).

Screen size: about 48,000 compounds; about 13,000 (27%) showed an effect of 50% or more. The list shows a part of the results.

The subject of this test is Wolbachia pipientis. Description: Anti-Wolbachia Cell-Based Screen. It is filed as functional. On the set-up: scale not given: in the data most compounds retested in dose-response had high values. The conditions noted are these: 5 µM.
As for `O=C(O)C(F)(F)F.O=C(O)C(F)(F)F.c1ccc(CO[C@@H]2C[C@H]3CN(c4ncccn4)CCN3C2)nc1`, the “Percent Effect” value was -5.237%. As for `Cc1cccc(CN2CCN3C(=O)NC[C@H]3C2)n1`, the figure is -6.805%. As for `CC(C)[C@@H]1CN(C(=O)C2(c3ccccc3)CCN(C)CC2)C[C@H]1C(=O)O`, the figure is 1.772%.

Take `O=C(O)C(F)(F)F.O=C(O)C(F)(F)F.c1ccc(O[C@@H]2CN(Cc3nccs3)[C@@H]3CCCO[C@@H]32)nc1`: the “Percent Effect” value came to -2.827%. As for `c1ccc(COC[C@H]2CC[C@H]3[C@H](CCN3Cc3ccco3)O2)nc1`, the figure is 102.6%. Consider `CCS(=O)(=O)c1nnc([C@@H](N)Cc2ccccc2)o1`, for which the “Percent Effect” value is 144%. As for `Cn1ccc(CN2CCCC23CCNCC3)n1`, the figure is -9.611%. As for `Cc1nc[nH]c1CN1C[C@@H]2OCCN(c3ncccn3)[C@@H]2C1.O=C(O)C(F)(F)F`, the figure is -20.21%; as for `O=C(O)C(F)(F)F.c1cnc(N2CCOC3(COCCN(Cc4cc[nH]n4)C3)C2)nc1` (stereo not drawn), -4.382%.

Regarding `CO[C@@H]1CCN(Cc2cccs2)[C@@H]2CN(Cc3ccncc3)C[C@@H]21.O=C(O)C(F)(F)F.O=C(O)C(F)(F)F.O=C(O)C(F)(F)F`, the “Percent Effect” value amounted to 96.91%. As to `CC(C)c1cc(N2CCC3(CCN(C)C3)C2)ncn1` (stereo not drawn), the “Percent Effect” value is -5.942%.

Take `O=C(O)C(F)(F)F.O=C(O)C(F)(F)F.O=C(O)C(F)(F)F.c1ccc(CN2CCO[C@H]3[C@H](OCCN4CCCC4)CC[C@@H]32)nc1`: the “Percent Effect” value is listed as -22.42%. As for `Cc1ccc(N2C[C@@H]3CCCO[C@@H]3[C@H](N3CCCC3)C2)nn1.O=C(O)C(F)(F)F.O=C(O)C(F)(F)F`, the figure is -4.873%. As for `COCCN1CCN(S(=O)(=O)C2CC2)Cc2ccc(C)nc21.O=C(O)C(F)(F)F`, the figure is 0.9634%; as for `O=C(O)C(F)(F)F.O=C(O)C(F)(F)F.c1cncc(OC[C@]23COC[C@H]2CN(C2CCOCC2)C3)c1`, 108.8%; as for `Fc1cnc(N2CCO[C@H]3CN(CC4CCCC4)C[C@H]32)nc1.O=C(O)C(F)(F)F`, -2.844%.

In the case of `Cc1nc(CN2CCOC3(CCCC3)C2)oc1C`, the “Percent Effect” value was 98.63%.

For `O=C(O)C(F)(F)F.O=C(O)C(F)(F)F.c1cncc(CO[C@H]2CO[C@@]3(CCN(Cc4ccoc4)C3)C2)c1`, the “Percent Effect” value is given as -6.874%. As for `O=C(O)C(F)(F)F.O=C(O)C(F)(F)F.O=C1N(c2cccnc2)CCC12CCCN(Cc1ccoc1)C2` (stereo not drawn), the figure is -1.124%; as for `Cn1cc(CN2CC[C@@H]3[C@@H]2CCN3C(=O)Cc2cccc(F)c2)cn1.O=C(O)C(F)(F)F`, -1.291%. As for `CC(=O)N1CCCC2(CN(Cc3ccncc3)CCO2)C1` (stereo not drawn), the figure is -7.212%; as for `CN(C)C(=O)CN1C[C@@H]2OCCN(c3ncc(F)cn3)[C@@H]2C1`, 104.1%; as for `O=C(O)C(F)(F)F.O=C(O)C(F)(F)F.c1cncc(OC[C@]23COC[C@H]2CN(C2CCC2)C3)c1`, 103%.

Take `CN1CCN(C(=O)Cc2ccc(S(=O)(=O)C(F)F)cc2)CC1`: the “Percent Effect” value worked out at 3.1%. As for `COc1cc2nc(NCc3ccc(C)nc3)nc(N)c2cc1OC`, the figure is 15.36%; as for `FC1(F)CCNCC12CCN(c1ncccn1)C2` (stereo not drawn), -1.09%; as for `CC(C)CN1CC[C@@H]2[C@@H]1CCN2C(=O)N(C)C.O=C(O)C(F)(F)F`, -11.1%.

Consider `CCn1cc(C2=CCN(CCCOc3ccccc3)CC2)cn1`, for which the “Percent Effect” value is 20.1%.
